Data: PubChem BioAssay AID687001 (Broad Institute, 2013)
Results with a measured potency or affinity are listed apart. Activity calls are given as the source filed them.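 The calls were made as follows: active = signal-lowering compounds whose fitted half-maximal concentration is at or below twice the top tested dose in every run; inconclusive = runs disagree, flat 30 to 70% inhibition, or poor curve fit; inactive = the rest.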

Molecular target: Protein S100-A4 (Homo sapiens) (UniProt P26447)
Assay: human S100A4 peptide interaction inhibition curves – biochemical, fluorescence polarization, cherry-picked hits, dose response (AID 687001);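 also: 0% = DMSO neutral control wells and -100% = TFP positive control wells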
Conditions: FP, S100A4/TAMRA-myosin IIA peptide binding; series mostly up to 11 µM; activity change, negative = inhibition: at the top concentration

Chain of Protein S100-A4 (Homo sapiens) (P26447 whole entry, looked up): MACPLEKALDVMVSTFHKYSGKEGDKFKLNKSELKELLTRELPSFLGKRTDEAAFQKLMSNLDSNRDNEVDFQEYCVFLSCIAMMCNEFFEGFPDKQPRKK

Activity change, negative = inhibition, inactive:
COc1cccc(-c2ccc3c(c2)[C@H]2[C@H](CCN2C(=O)c2ccc4c(c2)OCO4)[C@H](CO)N3C)c1 9.07%
CC(NC(=O)Nc1ccc(F)cc1)c1ccc2c(c1)OCO2 (centres undefined) -3.23%
CCC(=O)Nc1ccc2c(c1)OC[C@H](C)N(Cc1ccccc1C(=O)O)C[C@H](C)[C@@H](OC)CN(C)C2=O -3.14%
O=C(CCN1CCCCC1)N[C@H]1CC[C@H](CCn2cc(-c3ccccc3)nn2)O[C@@H]1CO 0.877%
CC(=O)Nc1ccc(NC(=O)C(C)OC(=O)CCCN=C2NS(=O)(=O)c3ccccc32)cc1 (centres undefined) 58%
COc1ccc(OCC(=O)N2CCCC2=O)c([N+](=O)[O-])c1 5.77%
O=C(OCC(=O)N1CCCC1=O)c1ccc(Cl)cc1[N+](=O)[O-] 0.43%
COc1ccc2c3c([nH]c2c1)[C@H](CO)N(S(C)(=O)=O)CC31CN(CC2CCOCC2)C1 15.9%
Cn1cccc1C(=O)NNC(=O)c1ccccc1Br 1.23%
O=C(COC(=O)Cc1ccc(Cl)c(Cl)c1)Nc1ccc2[nH]c(=O)[nH]c2c1 1.28%
CO[C@@H]1CN(C)C(=O)c2cc(NS(=O)(=O)CC(F)(F)F)ccc2OC[C@@H](C)N(C)C[C@H]1C 5.53%
O=C(Nc1ccc2ccccc2c1)c1ccccc1Cl 0.242%
CCCNC(=O)N1[C@H](CO)[C@@H]2c3ccccc3N(C(=O)c3ccc(F)cc3)C[C@@H]21 1.39%
COc1ccc(S(=O)(=O)Nc2ccc3c(c2)C(=O)N([C@@H](C)CO)C[C@@H](C)[C@H](CN(C)C(=O)Nc2ccccc2)OCCCC[C@@H](C)O3)cc1 51.9%
